PubChem BioAssay (NCI)
This is part of a sample that, as a whole, favours compounds with a hit. Of some 79,000 tested, about 15% had one in any assay. Activity calls are given as the source filed them. No stated cut-off is given here; in the data, active means growth inhibition above about 70%; inactive means the rest.

Tests used:
[1] = NCI Yeast Anticancer Drug Screen. Data for the rad50 strain (AID 155);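 further: 0% = growth of vehicle-only cultures of the same strain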; details: S. cerevisiae rad50 strain growth inhibition, active compounds read high
In short: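 A DNA repair-deficient yeast mutant serves as the test organism; compound-induced growth inhibition is calculated against vehicle-treated cells.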

[2] = NCI Yeast Anticancer Drug Screen. Data for the mec2-1 strain (AID 157); details: S. cerevisiae mec2-1 strain, active compounds read high
In short: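 Growth inhibition is read against vehicle-treated controls after compound exposure of the mec2-1 yeast strain, which is defective in DNA damage repair or cell cycle control.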

[3] = NCI Yeast Anticancer Drug Screen. Data for the sgs1 mgt1 strain (AID 161);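 further: 0% = growth of cultures given vehicle only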; details: S. cerevisiae sgs1 mgt1 strain, active compounds read high
In short: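 Compounds are added to genetically altered yeast, and growth is compared with cultures given vehicle alone to give percent inhibition.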

[4] = NCI Yeast Anticancer Drug Screen. Data for the cln2 rad14 strain (AID 165);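 further: 0% = growth equal to vehicle treated cultures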; details: S. cerevisiae cln2 rad14 strain, active compounds read high
In short: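 Growth inhibition, relative to vehicle-treated controls, is the read-out. The test organism is a yeast strain with defined genetic alterations, cln2 rad14.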

[5] = NCI Yeast Anticancer Drug Screen. Data for the bub3 strain (AID 167); details: S. cerevisiae bub3 mutant strain, active compounds read high
In short: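 Inhibition values come from growth of compound-treated mutant yeast normalised to vehicle-treated controls.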

[6] = NCI Yeast Anticancer Drug Screen. Data for the mlh1 rad18 strain (AID 175); details: S. cerevisiae mlh1 rad18 strain growth inhibition, active compounds read high
In short: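 Cells of a genetically altered yeast strain, deficient in DNA damage repair, were treated with compound. Their growth was then compared with that of vehicle-treated cultures to give inhibition.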

[7] = at 5.0 µM (retest, dose inferred, filed as 0.5)
[8] = at 50.0 µM (retest, dose inferred, filed as 5.0)

Measured: growth inhibition

O=C1C=CC(=O)C1=Cc1ccc(Cl)c(Cl)c1
active: [1]; [7] 99% | [1]; [8] 99% | [1]; at 50.0 µM 98.8% | [2]; [7] 100% | [2]; [8] 99% | [2]; at 50.0 µM 98.9% | [3]; [7] 100% | [3]; [8] 98% | [3]; at 50.0 µM 98.7% | [4]; [7] 100% | [4]; [8] 99% | [4]; at 50.0 µM 99.2% | [5]; [7] 100% | [5]; [8] 99% | [5]; at 50.0 µM 98.8% | [6]; [7] 100% | [6]; [8] 99% | [6]; at 50.0 µM 99%

Cc1cc(NS(=O)(=O)c2ccc(N)cc2)no1.[Ag]
active: [1]; [7] 99% | [1]; [8] 99% | [1]; at 50.0 µM 99.4% | [2]; [7] 100% | [2]; [8] 99% | [2]; at 50.0 µM 99.7% | [3]; [7] 99% | [3]; [8] 100% | [3]; at 50.0 µM 99.7% | [4]; [7] 99% | [4]; [8] 99% | [4]; at 50.0 µM 99.5% | [5]; [7] 99% | [5]; [8] 99% | [5]; at 50.0 µM 99.7% | [6]; [7] 99% | [6]; [8] 99% | [6]; at 50.0 µM 99.5%

COc1ccc(C(=O)NCCN2CCN3Cc4[nH]c5ccccc5c4CC3C2)cc1 (stereo not drawn)
inactive: [1]; [7] -1% | [1]; [8] 3% | [1]; at 50.0 µM 1.65% | [2]; [7] -2% | [2]; [8] -5% | [2]; at 50.0 µM 1.85% | [3]; [7] -8% | [3]; [8] 8% | [3]; at 50.0 µM -6.4% | [4]; [7] -5% | [4]; [8] -2% | [4]; at 50.0 µM -17.6% | [5]; [7] -5% | [5]; [8] 1% | [5]; at 50.0 µM -5.05% | [6]; [7] -11% | [6]; [8] -3% | [6]; at 50.0 µM 11.7%

O=[N+]([O-])c1ccc(O)c(-c2ccccc2)c1
inactive: [1]; [7] 3% | [2]; [7] -31% | [3]; [7] 6% | [4]; [7] 6% | [5]; [7] -2% | [6]; [7] 5%
active: [1]; [8] 99% | [1]; at 50.0 µM 99.3% | [2]; [8] 99% | [2]; at 50.0 µM 99.7% | [3]; [8] 99% | [3]; at 50.0 µM 98.8% | [4]; [8] 99% | [4]; at 50.0 µM 98.7% | [5]; [8] 98% | [5]; at 50.0 µM 99.2% | [6]; [8] 99% | [6]; at 50.0 µM 99.2%

CCCCCCCC/C(C=O)=C\c1ccccc1
active: [1]; at 50.0 µM 77.8% | [2]; at 50.0 µM 72.8% | [3]; at 50.0 µM 78.2% | [6]; at 50.0 µM 77.9%
inactive: [1]; [7] -3% | [1]; [8] -25% | [2]; [7] -21% | [2]; [8] -2% | [3]; [7] -3% | [3]; [8] 3% | [4]; [7] -1% | [4]; [8] 7% | [4]; at 50.0 µM 45% | [5]; [7] -11% | [5]; [8] -19% | [5]; at 50.0 µM 64.8% | [6]; [7] -3% | [6]; [8] -13%

CC/C(=C(/CC)c1ccc([O-])cc1)c1ccc([O-])cc1.CC/C(=C(\CC)c1ccc([O-])cc1)c1ccc([O-])cc1.O=C([CH-]C(=O)c1ccccc1)c1ccccc1.O=C([CH-]C(=O)c1ccccc1)c1ccccc1.O=C([CH-]C(=O)c1ccccc1)c1ccccc1.O=C([CH-]C(=O)c1ccccc1)c1ccccc1.[Ti+4].[Ti+4]
active: [1]; [7] 84% | [1]; [8] 96% | [1]; at 50.0 µM 77.3% | [2]; [7] 97% | [2]; [8] 97% | [2]; at 50.0 µM 84% | [3]; [7] 97% | [3]; [8] 96% | [3]; at 50.0 µM 84.4% | [4]; [7] 94% | [4]; [8] 96% | [4]; at 50.0 µM 80% | [5]; [7] 98% | [5]; [8] 88% | [6]; [7] 94% | [6]; [8] 93% | [6]; at 50.0 µM 80%
inactive: [5]; at 50.0 µM 60.9%
